Molecules are shown by their SMILES. Inconclusive results are not listed. Calls of active or inactive are those of the source. Unless noted, calls come from the whole dose curve. Bridge positions count the residues as written; N and C are the ends. Square brackets hold non-standard residues; d marks the D form. Peptide text beside a SMILES is read from it. * marks the point of attachment. ξ: configuration not given here. Octanoyl(6-Me) = CCC(C)CCCCC(=O)*; ξThr(3R) = C[C@@H](O)C(N)C(=O)O; dDab = NCC[C@@H](N)C(=O)O; Dab = NCC[C@H](N)C(=O)O

A short description of assay [1]: qHTS for Inhibitors of the Functional Ribonucleoprotein Complex (vRNP) of Lassa (LASV) Arenavirus: LASV Primary Screen - GLuc reporter signal (AID 1347082; calls by dose curve; tested in HEK293 reporter line; note: nearly all actives have a fitted effect of over 60% in size; note: potency is the fitted concentration of half-maximal effect; for activity change, negative = inhibition: % is set by controls: 0 for no effect and ±100 for the full control effect). Particulars: LASV minigenome vRNP, Gaussia luciferase reporter; series mostly up to 57.5 µM. For orientation: qHTS replaces the single test concentration by a dilution series.
The target of assay [2] is Nucleoprotein (Lymphocytic choriomeningitis virus (strain Armstrong)) (UniProt P09992). The assay can be described thus: qHTS for Inhibitors of the Functional Ribonucleoprotein Complex (vRNP) of Lymphocytic Choriomeningitis Arenaviruses (LCMV): LCMV Primary Screen - GLuc reporter signal (AID 1347086). For activity change, negative = inhibition: % is set by controls: 0 for no effect and ±100 for the full control effect. Note: nearly all actives have a fitted effect of over 70% in size. Note: potency is the fitted concentration of half-maximal effect. Particulars: LCMV minigenome vRNP cell assay, Gaussia luciferase reporter; series mostly up to 57.5 µM.

Assay [3] is described as follows: Cytotoxicity counterscreen for inhibitors of SARS-CoV-2 cell entry (AID 1645845). Note: nearly all actives have a fitted effect of over 50% in size. Particulars: cell viability (SARS-CoV-2 entry assay cells); series mostly up to 57.1 µM. The method, boiled down:
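48 h compound treatment (after 1 h preincubation), HEK293-ACE2 cells, 37 C/5% CO2; ATP luminescence endpoint; normalized to cell wells and media blanks.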
On the technique in general: The purpose of a counterscreen is to sort out artefacts and off-target activity.

A short description of assay [4]: Primary qHTS to identify inhibitors of SARS-CoV-2 cell entry (AID 1645846). Note: nearly all actives have a fitted effect of over 45% in size. Note: potency is the fitted concentration of half-maximal effect. As to conditions: SARS-CoV-2 pseudovirus cell entry assay, luminescence; activity change, negative = inhibition: at 57.1 µM (top of the series) unless noted; series mostly up to 57.1 µM. The method, boiled down:
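Using luciferase-reporting pseudoviruses carrying Wuhan-Hu-1 spike, the screen tracks entry into stably ACE2-expressing cells over 48 hr. Activity is expressed relative to spike particles versus particles lacking any fusion protein.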

Another assay deals with CRL-7250. The experiment in a line: qHTS assay to identify novel small-molecules to repurpose for Merkel cell carcinoma treatment (AID 1296009; active = well fitted curve in the direction sought with a large enough effect; an effect the other way counts as inactive or inconclusive; note: nearly all actives have a fitted effect of over 60% in size). As to conditions: MCC and control cell lines, CellTiter-Glo viability, 72 h; series mostly up to 92 µM. The method, boiled down: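 After compound transfer in DMSO, plates were kept 72 hr at 37 degree celsius. Luminescent ATP signal from CellTiter-Glo served as viability measure, normalized against DMSO and no-cell controls.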

Assay [5] can be described thus: qHTS for Inhibitors of the Functional Ribonucleoprotein Complex (vRNP) of Lassa (LASV) Arenavirus: Viability assay - alamar blue signal for LASV Primary Screen (AID 1347083; calls by dose curve; tested in HEK293 reporter line; note: nearly all actives have a fitted effect of over 80% in size; note: potency is the fitted concentration of half-maximal effect). Particulars: cell viability, alamar blue fluorescence (LASV minigenome counter-screen); series mostly up to 57.5 µM.
Assay [6] is described as follows: Primary qHTS for inhibitors of SARS-S pseudo-typed particle cell entry (AID 1479145). For activity change, negative = inhibition: % is set by controls: 0 for no effect and ±100 for the full control effect. Note: nearly all actives have a fitted effect of over 45% in size. As to conditions: SARS-S pseudotyped particle cell entry, luciferase reporter; series mostly up to 57.1 µM.
Assay [7] can be described thus: Primary qHTS for Huh7 cytotoxicity: counterscreen for inhibitors of MERS-S pseudotyped particle cell entry (AID 1479147). As to conditions: cell viability read-out; series mostly up to 57.1 µM.
Assay [8] can be described thus: Primary qHTS for inhibitors of MERS-S pseudo-typed particle cell entry (AID 1479149). Note: nearly all actives have a fitted effect of over 60% in size. As to conditions: MERS-S pseudotyped particle entry, luciferase; series mostly up to 57.1 µM.
Assay [9] in a line: Primary qHTS for Vero E6 cytotoxicity: counterscreen for inhibitors of SARS-S pseudo-typed particle cell entry (AID 1479150). As to conditions: cell viability; series mostly up to 57.1 µM.
In assay [10] the target is Nuclear receptor subfamily 1 group I member 3 (Homo sapiens) (UniProt Q14994). The assay can be described thus: Primary qHTS for antagonist of constitutive androstane receptor (CAR) against the NCATS DSHEA and TCM libraries (AID 1794836; active = well fitted curve in the direction sought with a large enough effect; an effect the other way counts as inactive or inconclusive). As to conditions: CAR reporter cell assay, antagonist mode, luciferase; series mostly up to 40 µM. The method, boiled down: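 Antagonist mode: CAR reporter luminescence (ONE-Glo) in HepG2-CYP2B6-hCAR cells stimulated with 48 uM CITCO (final) over 24 h at 37 C, compounds titrated; viability read first by CellTiter-Fluor fluorescence.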

Assay [11] in a line: KB-8-5-11 P-gp reporter qHTS against the NCATS DSHEA and TCM libraries (AID 1919977; active = well fitted curve in the direction sought with a large enough effect; an effect the other way counts as inactive or inconclusive; note: 0% is about no effect). Particulars: KB-8-5-11 cells; series mostly up to 26.1 µM. The method, boiled down: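 Viability of drug-resistant KB-8-5-11 cells is measured by CellTiter-Glo luminescence following roughly 72 h treatment at 37C. Substances were titrated, with bortezomib as intraplate control.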
A short description of assay [12]: Confirmatory qHTS for VERO E6 Cytotoxicity Assay: Counterscreen for SARS-CoV-2 CPE Assay (AID 1508605). Note: % is set by controls: 0 for no effect and ±100 for the full control effect; nearly all actives have a fitted effect of over 60% in size. Particulars: cell viability luminescence; series mostly up to 20 µM.
A short description of assay [13]: Confirmatory qHTS for activators (rescue) of SARS-CoV-2 Cytopathic Effect (CPE) (AID 1508606). Note: potency is the fitted concentration of half-maximal effect; nearly all actives have a fitted effect of over 70% in size. As to conditions: Vero E6 SARS-CoV-2 CPE rescue, viability luminescence; series mostly up to 20 µM.
Assay [14] in a line: qHTS for Inhibitors of the Functional Ribonucleoprotein Complex (vRNP) of Lymphocytic Choriomeningitis Arenaviruses (LCMV): Viability assay - alamar blue signal for LCMV Primary Screen (AID 1347085; calls by dose curve; tested in HEK293 reporter line; note: potency is the fitted concentration of half-maximal effect; nearly all actives have a fitted effect of over 80% in size). As to conditions: alamar blue viability counter-screen, LCMV vRNP screen cells; series mostly up to 57.5 µM.
A short description of assay [15]: qHTS profiling of the MIPE4 collection as inhibitors of Plasmodium falciparum (3D7) proliferation (AID 743344; call rule not given here;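 note: scaled between DMSO vehicle wells and 0.29 µM artemisinin as full inhibition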). As to conditions: P. falciparum 3D7 in erythrocytes, SYBR Green DNA fluorescence, 72 h; at 28.5 µM (top of the series) unless noted. The method, boiled down: (§1)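 Erythrocytes infected with P. falciparum (0.3% parasitemia, 2.5% hematocrit) incubated with compounds 72 h at 37 C, 5% CO2. Lysis with saponin/Triton buffer containing SYBR Green I, overnight at room temperature in the dark; DNA fluorescence (485/535 nm) normalised to 0.29 uM artemisinin and DMSO.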

Assay [16] can be described thus: qHTS profiling of the MIPE4 collection as inhibitors of Plasmodium falciparum (DD2) proliferation (AID 743345; call rule not given here). Particulars: P. falciparum Dd2 in erythrocytes, SYBR Green DNA, 72 h; at 28.5 µM (top of the series) unless noted. The method, boiled down:
as §1

Nucleoprotein (Lymphocytic choriomeningitis virus (strain Armstrong)), sequence (P09992 whole entry, looked up): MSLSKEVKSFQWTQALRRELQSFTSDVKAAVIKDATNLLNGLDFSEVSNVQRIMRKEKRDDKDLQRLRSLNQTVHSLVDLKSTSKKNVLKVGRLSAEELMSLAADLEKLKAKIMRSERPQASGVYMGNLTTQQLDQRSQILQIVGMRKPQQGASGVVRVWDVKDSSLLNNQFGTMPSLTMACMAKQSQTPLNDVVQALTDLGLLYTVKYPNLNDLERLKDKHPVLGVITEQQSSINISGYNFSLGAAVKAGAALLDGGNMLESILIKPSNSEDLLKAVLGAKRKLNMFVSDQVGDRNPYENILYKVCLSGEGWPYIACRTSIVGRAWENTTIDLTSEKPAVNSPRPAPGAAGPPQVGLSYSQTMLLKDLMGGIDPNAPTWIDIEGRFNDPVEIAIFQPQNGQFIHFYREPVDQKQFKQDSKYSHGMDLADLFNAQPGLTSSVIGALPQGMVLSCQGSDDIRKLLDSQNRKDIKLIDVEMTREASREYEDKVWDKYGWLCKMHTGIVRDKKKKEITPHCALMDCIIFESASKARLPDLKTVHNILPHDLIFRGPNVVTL
Nuclear receptor subfamily 1 group I member 3 (Homo sapiens), sequence (Q14994 whole entry, looked up): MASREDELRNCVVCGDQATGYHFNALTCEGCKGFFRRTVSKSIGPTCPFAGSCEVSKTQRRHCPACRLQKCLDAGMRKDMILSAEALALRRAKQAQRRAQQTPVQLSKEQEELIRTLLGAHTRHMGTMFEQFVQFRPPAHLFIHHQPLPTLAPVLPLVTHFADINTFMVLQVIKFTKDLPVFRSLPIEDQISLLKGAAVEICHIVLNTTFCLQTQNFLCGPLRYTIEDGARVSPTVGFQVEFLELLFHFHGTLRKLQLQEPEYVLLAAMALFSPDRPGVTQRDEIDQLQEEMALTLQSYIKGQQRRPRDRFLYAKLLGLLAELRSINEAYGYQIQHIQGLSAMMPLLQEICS

With `COc1ccc(-c2cc(=O)c3c(O)cc(O)cc3o2)cc1O`, the Potency in assay [1] and in assay [2] was 24.3 µM (active) each time. Besides, the Potency result (in [3]; in [4]; in the assay with CRL-7250) was “inactive” each time.

For the molecule `COc1ccc([C@@H]2CC(=O)c3c(O)cc(O[C@@H]4O[C@H](CO[C@@H]5O[C@@H](C)[C@H](O)[C@@H](O)[C@@H]5O)[C@@H](O)[C@H](O)[C@@H]4O)cc3O2)cc1O`, the Potency entry in assay [1], in assay [5], in [2], in [6], in assay [8] and in assay [3] was “inactive” each time. For the same molecule, in the assay on CRL-7250, the Potency entry is “inactive”. The outcome in assay [7] and in assay [9] was inactive. The activity change, negative = inhibition in assay [4] was -5.46%.

For `Nc1ncnc2c1ncn2[C@@H]1O[C@@H](CO)[C@H](O)[C@H]1O`, the Potency entry (in assay [1]; in [5]; in assay [2]; in the assay on CRL-7250) was “inactive” throughout.

In the case of `Cc1cc2nc3c(=O)[nH]c(=O)nc-3n(CC(O)C(O)C(O)CO)c2cc1C` (stereo not drawn), the Potency result (in assay [1]; in [5]; in assay [3]; in [4]; in assay [10]; in the assay with CRL-7250) was “inactive” throughout. In addition, in assay [11], the result was inactive.

Regarding `COc1cccc([C@@H](C)NCCCc2ccccc2Cl)c1`, the Potency entry (in assay [1]; in assay [5]; in assay [2]; in assay [12]; in [3]; in the assay with CRL-7250) was “inactive” each time. Moreover, the Potency was 10 µM (active) in [13] and 22.4 µM (active) in assay [4].

As for `C[C@@H]1CN(Cc2ccc(F)cc2)[C@@H](C)CN1C(=O)c1cc2c(C(=O)C(=O)N(C)C)cn(C)c2cc1Cl`, the Potency entry (in [1]; in [3]; in the assay on CRL-7250) was “inactive” in each case. The Potency in assay [2] was 30.6 µM (active). The activity change, negative = inhibition in assay [4] is -24.1%.

As to `Cc1ccc2c(c1)c1c(n2CCc2ccc(C)nc2)CCN(C)C1`, the Potency result (in assay [1]; in assay [2]; with CRL-7250) was “inactive” each time.

Consider `CCC(C)CCCCC(=O)N[C@@H](CCN)C(=O)NC(C(=O)N[C@H](CCN)C(=O)N[C@@H]1CCNC(=O)C([C@@H](C)O)NC(=O)[C@@H](CCN)NC(=O)[C@@H](CCN)NC(=O)[C@@H](CC(C)C)NC(=O)[C@H](Cc2ccccc2)NC(=O)[C@H](CCN)NC1=O)[C@@H](C)O` (stereo partly drawn) ({Octanoyl(6-Me)}-[Dab][ξThr(3R)][dDab][dDab][Dab]F[dL][dDab][dDab][ξThr(3R)]; lactam 4-C), for which the Potency entry (in [1]; in assay [3]; in the assay on CRL-7250) was “inactive” each time.

Take `CC(C)c1cnn2c(NCc3ccccc3)cc(NCCCCCCN)nc12`: the Potency in assay [5] was 1.93 µM (active); in assay [14], 1.09 µM (active); in assay [2] it was 1.53 µM (active); in assay [13], 10 µM (active); in assay [4] it was 22.4 µM (active). For the same molecule, the Potency result in the assay on CRL-7250 was “inactive”.

As to `CC1(C)Cc2c(sc(NC(=S)NC(=O)c3ccccc3)c2C(=O)O)CO1`, the Potency in [5] is 21.7 µM (active); in assay [14], 38.5 µM (active). For the same molecule, the Potency entry (in assay [3]; in assay [4]; with CRL-7250) was “inactive” in each case.

On to `CS(=O)(=O)c1ccc(-c2cnc(N)c(C(=O)Nc3ccccc3)n2)cc1`, for which the Potency entry (in assay [1]; in assay [2]; in assay [3]; with CRL-7250) was “inactive” throughout. Also, the activity change, negative = inhibition in assay [4] is -1.17%.

Turning to `CC[C@H](NC(=O)[C@H](C)NC)C(=O)N1C[C@@H](O)C[C@H]1Cc1c(-c2[nH]c3cc(F)ccc3c2C[C@H]2C[C@H](O)CN2C(=O)[C@H](CC)NC(=O)[C@H](C)NC)[nH]c2cc(F)ccc12`, the Potency in assay [5] is 6.85 µM (active); in assay [14] it was 3.85 µM (active); in assay [2], 7.69 µM (active). Also, in the assay with CRL-7250, the Potency result is “inactive”.

With `NC(=O)c1ccc2nc(-c3ccc(Oc4ccc(Cl)cc4)cc3)[nH]c2c1`, the Potency in assay [5] was 0.769 µM (active). The Potency entry (in assay [2]; in the assay with CRL-7250) was “inactive” throughout.

For the molecule `COc1cc(N2CCC(C(N)=O)CC2)ccc1Nc1nc(N)c(Cl)c(Nc2ccccc2S(=O)(=O)C(C)C)n1`, the Potency in [5] was 12.2 µM (active); in [14] it was 1.72 µM (active); in [2], 0.769 µM (active). Also, the Potency result with CRL-7250 was “inactive”.

Take `Nc1ncnc2ccccc12`: the Potency in assay [5] was 15.3 µM (active); in [14], 12.2 µM (active); in [2] it was 24.3 µM (active). In addition, the Potency entry (in assay [3]; in the assay on CRL-7250) was “inactive” throughout. Moreover, the activity change, negative = inhibition in [4] came out at 2.32%.

The molecule `NC(=O)c1cccc(-c2cccc(OC(=O)NC3CCCCC3)c2)c1` registered a parasite growth, % of DMSO control in [15] of 81%. The molecule further came in with a parasite growth remaining, % of DMSO control (lower = more inhibition) in assay [16] of 98%. The results for the Potency in [5], in [14] and in [2] were 4.32 µM (active), 8.63 µM (active) and 6.85 µM (active), respectively. Also, the Potency entry (in assay [3]; with CRL-7250) was “inactive” each time.

On to `CNC(=O)c1ccc(N2C(=S)N(c3cnc(C#N)c(C(F)(F)F)c3)C(=O)C23CCC3)cc1F`, for which the Potency in assay [1] is 21.7 µM (active). In addition, the Potency result (in [3]; with CRL-7250) was “inactive” each time. Moreover, the activity change, negative = inhibition in [4] is -16.7%.

For `N#Cc1c(N(CC(=O)O)CC(=O)O)sc(C(=O)O)c1CC(=O)O`, the Potency entry (in assay [1]; in assay [5]; in [2]; in the assay with CRL-7250) was “inactive” throughout. For the same molecule, the activity change, negative = inhibition in assay [6] is -19.2% [at 0.573 µM] (inactive). Further, the outcome in assay [7] is “inactive [at 0.573 µM]”; in [9], “inactive [at 0.573 µM]”; in assay [3] it was “inactive [at 0.702 µM]”; in assay [4], “inactive [at 0.702 µM]”.

Values taken from PubChem BioAssay (NCATS).
